PubChem BioAssay AID1851 (National Center for Advancing Translational Sciences (NCATS), 2009)
Values joined by “and” are separate entries in the source; they are usually repeats but may differ in a detail not shown here. Identical values can stand only once. In all, about 16,000 compounds went through this assay and about 5,800 (36%) were called active. About 23% were inconclusive and are not listed. The call rests on the fitted dose curve; in most records, active means well fitted curve in the direction sought with a large enough effect; inconclusive means small, poorly fitted or top-dose-only effect, or effect the other way; inactive means no such curve, though single readings can be large or run the other way. The list shows a part of the results.

target: Cytochrome P450 2C19 (Homo sapiens) (UniProt P33261); test: Cytochrome panel assay with activity outcomes; conditions: recombinant CYP, pro-luciferin dealkylation, luminescence, p450-cyp2c19; series mostly up to 57.1 µM; activity, negative = inhibition: at the top concentration
On the % scale 0 is the no-effect control and ±100 the full control effect.

Chain of Cytochrome P450 2C19 (Homo sapiens) (P33261 whole entry, looked up): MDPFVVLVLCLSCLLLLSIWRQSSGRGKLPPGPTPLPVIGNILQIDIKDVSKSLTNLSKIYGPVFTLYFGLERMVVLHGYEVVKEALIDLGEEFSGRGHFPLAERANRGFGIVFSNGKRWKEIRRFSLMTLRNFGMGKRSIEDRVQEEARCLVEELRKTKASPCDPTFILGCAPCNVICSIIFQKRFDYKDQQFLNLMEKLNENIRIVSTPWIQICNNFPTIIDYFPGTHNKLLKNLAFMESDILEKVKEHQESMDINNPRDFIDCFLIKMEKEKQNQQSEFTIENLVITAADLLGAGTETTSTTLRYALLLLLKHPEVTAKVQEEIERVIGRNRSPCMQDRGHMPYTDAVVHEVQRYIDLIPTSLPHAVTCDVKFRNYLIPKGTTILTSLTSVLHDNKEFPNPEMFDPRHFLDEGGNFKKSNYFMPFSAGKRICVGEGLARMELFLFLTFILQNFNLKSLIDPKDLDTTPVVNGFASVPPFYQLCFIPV

activity, negative = inhibition, inactive:
O=C1[C@H]2[C@H]3[C@H](O)[C@H](O)C/C(=N/OC[C@@H](O)COCc4ccco4)[C@H]3CC[C@@H]2C(=O)N1C1CCCCC1 -5.34% [at 11.4 µM]
CCCCOc1ccc(C(=O)CCN2CCCCC2)cc1 -38.9% [at 25.6 µM]
CC(=NCC(=O)O)c1ccccc1 0.942% [at 11.4 µM]
CCOC(=O)c1c(NC(=O)c2c(C)noc2C)sc2c1CCCCC2 -4.88%
COC(=O)c1nc(NC(=O)c2ccccc2)n[nH]1 -17.1%
CCC(C)NS(=O)(=O)c1ccc(OCC(=O)NCC2CCCO2)cc1 (stereo not given) -20.6%
O=C(NNC(=O)C1CCCCC1)c1cnccn1 -21.2%
CC12CC[C@@H]3c4ccc(OP(=O)(O)O)cc4CCC3C1CCC2=O (stereo not given in full) -12.5% [at 11.4 µM]
CC[n+]1c(/C=C/Nc2ccccc2)oc2ccccc21 -22%
COc1ccccc1CN1CCC2(CC1)CCN(C(=O)c1cccn1C)CC2 2.93%
N#Cc1cccc(NC(=O)N2CCC3(CC2)CCN(C(=O)c2csnn2)CC3)c1 15.6%
COCCn1c(=O)c(-c2cc(F)cc(F)c2)nc2cnc(N3CCN(C)CC3)nc21 -24.9%
NC(=O)CCCC1=NS(=O)(=O)c2ccccc2N1 -11.7%
CO[C@H]1COC(=O)C/C=C\[C@H](C)COC(=O)[C@@H](C)NC(=O)C/C=C\[C@@H]1C -31.5% [at 11.4 µM]
O=C1C[C@@H](O)[C@@H](O)[C@H]2[C@@H]3C(=O)N(c4cccc(Oc5ccccc5)c4)C(=O)[C@@H]3CC[C@H]12 5.15% [at 11.4 µM] and -20.4% [at 11.4 µM]
O=C(c1csnn1)N1CCC2(CCCN(Cc3ccccc3)C2)CC1 2.09%
O=C(c1ccncc1)N1CCC2(CC1)CN(C(c1ccccc1)c1ccccc1)C2 -40.4%
CC(C)COP(=O)(OCC(C)C)C(O)c1ccccc1F (stereo not given) -5.54%
CNc1cc(-c2ccccc2C(F)(F)F)ncn1 -43.7%
CC(CC(=O)O)CC(=O)Nc1ccc(S(N)(=O)=O)cc1 (stereo not given) -18%
COCCCN1C(=O)C(=O)/C(=C(/O)c2ccc(OC)cc2C)C1c1cccnc1 (stereo not given) -13.3%
C[C@H](c1ccccc1)N1C(=O)[C@H]2[C@@H]3[C@H](O)[C@H](O)CC(=O)[C@H]3CC[C@H]2C1=O -0.855% [at 11.4 µM]
O=C(Nc1cccc(OC(=O)c2cccnc2)c1)c1cccnc1 -17.1%
CO[C@H]1COC(=O)[C@H]2CCCN2C(=O)[C@@H](C)COC(=O)C/C=C\[C@@H]1C 43.2% [at 11.4 µM]
N#CCCn1c(=O)c(-c2ccccc2)nc2cnc(Nc3ccccc3)nc21 -8.35%
FC(F)(F)c1cc(Sc2ccccc2)nc(-c2ccccn2)n1 -107%
Cc1c(C(=O)NN2CCN(C)CC2)cccc1[N+](=O)[O-] 12.7%
CC1CC(OCC(O)CN2CCN(Cc3ccccc3)CC2)CC(C)(C)C1 (stereo not given) -72.1%
CC(=O)OC[C@H]1O[C@@H](O/N=C(\C)CCN2CCCCc3nc(C)c(C)cc32)[C@H](OC(C)=O)[C@@H](OC(C)=O)[C@H]1OC(C)=O -0.342% [at 11.4 µM]
COCCNc1nc(-c2c(C)noc2C)nc2ccccc12 -17.6%
CN1CCC2(CC1)CCN(C(=O)c1ccncc1)CC2 25.7%
CO[C@@H]1COC(=O)[C@@H](CCSC)NC(=O)C/C=C\[C@@H](C)COC(=O)CCC[C@H]1C -34.5% [at 11.4 µM]
CCN1C(=O)[C@H]2[C@H]3[C@H](O)[C@H](O)C/C(=N/O[C@@H](C)c4cn([C@H](CO)Cc5ccccc5)nn4)[C@@H]3CC[C@@H]2C1=O 4.85% [at 11.4 µM] and 16% [at 11.4 µM]

AC50, active:
COC(=O)C1CCN(c2cc(=O)n(C3CCCCC3)c(=O)[nH]2)CC1 3.98 µM
O=C(c1n[nH]c(=O)c2ccccc12)N1CCN(C2c3ccccc3-c3ccccc32)CC1 3.16 µM
COc1ccc2c(c1)CCc1c(C(=O)N3CCCCCC3)noc1-2 11.2 µM
O=C(COc1ccc(-c2ccccc2)cc1)N/N=C/c1ccccc1Br 2.51 µM
CN(Cc1ccco1)C(=O)C1CCC(=O)N1Cc1ccc(F)cc1 (stereo not given) 17.8 µM
Cc1cc(Cl)ccc1Oc1ncc(-c2ccc(Cl)cc2)cn1 2.51 µM
COc1cccc([C@@H]2Oc3ccc(OC)cc3/C(=N/O[C@@H](C)c3cc(-c4c(C)cc(C)cc4C)no3)[C@@H]2O)c1 1.58 µM
CCN(C1CCCCC1)S(=O)(=O)c1ccc(S(=O)(=O)NCc2ccncc2)cc1 1.58 µM
CCCCSc1ccc2nc(-c3ccc(C#N)cc3)cn2c1 4.47 µM
COc1ccc(Cc2nnc(NC(=O)c3ccco3)s2)cc1 14.1 µM
COc1cc(/C=C2/C(=N)N3C=CSC3=NC2=O)ccc1OCCCOc1ccccc1C 7.94 µM
CCc1c(C)nc2ccc(Br)cc2c1Cl 3.55 µM
CN(CCc1ccccn1)c1ccc2c(c1)Cc1ccccc1-2 0.794 µM
c1ccc(Nc2nc(-c3ccc4c(c3)OCO4)nc3ccccc23)cc1 3.16 µM
CN(C)S(=O)(=O)Oc1cccc(C(=O)Nc2ccccc2Cl)c1 2.82 µM
Cc1ccc(/C=C/C(=O)NC(=S)Nc2ccccc2C(=O)NC2CCCCC2)cc1 14.1 µM
CC(C)(C)S(=O)(=O)c1cnc2c(-c3ccc(F)cc3)cnn2c1N 11.2 µM
O=C(O)c1ccccc1-c1ccc(/C=c2\sc3nc4cc(Br)cnc4n3c2=O)o1 35.5 µM
Cc1cc(NC(=O)c2ccccc2Cl)c(C(C)C)cc1O 3.98 µM
c1ccc(-c2nc(NCCCn3ccnc3)c3oc4ccccc4c3n2)cc1 0.158 µM
Cc1cc2cc3c(cc2nc1SCC(=O)Nc1c(C)cccc1C)CCC3 3.55 µM
CC(=O)N1CCC2(CCCN(c3cccc(-c4ccccc4)c3)C2)CC1 15.8 µM
Cc1ccc(SCc2ccc(C(=O)NCc3ccncc3)cc2)cc1 0.355 µM
Cn1c(=O)c2c(ncn2CC(COCc2ccccc2Cl)OCc2ccccc2Cl)n(C)c1=O (stereo not given) 8.91 µM
CCOc1c2ccc(C(=O)NCc3cc(C(F)(F)F)cc(C(F)(F)F)c3)cc2nn1C 28.2 µM
COC(=O)/C(=C\C(=O)c1ccccc1)Nc1cccc(C(F)(F)F)c1 5.01 µM

AC50, inactive:
COCCN1C(=O)C(=O)/C(=C(/O)c2cccc(OC)c2)C1c1ccc(C)o1 (stereo not given)
